Records with an inconclusive call do not appear. Calls of active or inactive are those of the source. Unless noted, calls come from the whole dose curve; as a rule, active = well fitted curve in the direction sought with a large enough effect in the repeat runs; inconclusive = weak or mixed curves; inactive = no such curve, though single readings can be large; an effect the other way counts as inactive or inconclusive.

Assay [1] addresses Estrogen receptor beta (Homo sapiens) (UniProt Q92731). Description: qHTS assay to identify small molecule antagonists of the estrogen receptor beta (ER-beta) signaling pathway (AID 1259378; active = well fitted inhibition curve with a large enough effect in the signal ratio in the repeat runs, not every such curve was filed as active; the % refers to the signal ratio). The essentials: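 ER-beta-UAS-bla HEK293T (GripTite) cells in 2% charcoal-stripped FBS medium were preincubated 6 hr at 37C, dosed with compound, then stimulated with 1 nM E2 (final) for 16 hr; beta-lactamase reporter read by B/G FRET fluorescence after 2 hr substrate loading.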

A short description of assay [2]: qHTS assay to identify small molecule agonists of the androgen receptor (AR) signaling pathway in the presence of an antagonist - cell viability counter screen (AID 1259379).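 Note: MDA-kb2 human breast cancer cells carrying an MMTV luciferase reporter; series mostly up to about 92 µM; nearly all actives have a fitted effect of over 25% in size.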 The gist of the method:
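MDA-kb2 viability measured by CellTiter-Fluor fluorescence in the same wells as the luciferase signal; nilutamide 3.0uM final; 15-point compound titration; 16 hr at 37C.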

Assay [3] addresses Androgen receptor (Homo sapiens) (UniProt P10275). Description: qHTS assay to identify small molecule agonists of the androgen receptor (AR) signaling pathway in the presence of an antagonist (AID 1259381; calls by dose curve; note: nearly all actives have a fitted effect of over 15% in size). The gist of the method:
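Luminescent ONE-Glo read, 30min at room temperature, follows 16hr compound exposure (15 concentrations) of MDA-kb2 cells at 37C, 0% CO2, with nilutamide added at 3.0uM final.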

Assay [4] can be described thus: qHTS assay to identify small molecule antagonists of the estrogen receptor beta (ER-beta) signaling pathway - cell viability counter screen (AID 1259382). Note: nearly all actives have a fitted effect of over 55% in size. Note: potency is the fitted concentration of half-maximal effect. The gist of the method:
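Readout: luminescence, CellTiter-Glo, same wells as bla assay. System: ER-beta-UAS-bla GripTite HEK293T, 2% charcoal-stripped FBS. Exposure: compounds plus 1nM 17-beta-estradiol, 16 hr, 37C.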

For assay [5], the target named is Estrogen receptor (Homo sapiens) (UniProt P03372). The experiment in a line: qHTS assay to identify small molecule agonists of the estrogen receptor alpha (ER-alpha) signaling pathway in the presence of an antagonist (AID 1259383; calls by dose curve; note: top concentration of the series differs between compounds; nearly all actives have a fitted effect of over 15% in size). The essentials:
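Quantitative HTS confirmation: compounds titrated at 15 concentrations onto estrogen-deprived VM7Luc4E2 cells carrying a four-ERE luciferase construct, with ICI-182,780 present at 10.0nM final. Signal is luminescence after 22hr exposure.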

Assay [6] in a line: qHTS assay to identify small molecule agonists or antagonists of the thyroid stimulating hormone receptor (TSHR) signaling pathway - wild type cell line counter screen (AID 1259384; calls by dose curve). The gist of the method:
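Wild-type HEK293 cells were plated 18 h at 37 C/5% CO2, pin-dosed with compound plus Ro20-1724 medium, held 30 min at room temperature, then given cAMP-d2 and anti-cAMP-cryptate; fluorescence was read after 1 h. Fifteen concentrations, triplicate.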

In assay [7] the target is Thyrotropin receptor (Homo sapiens) (UniProt P16473). Description: qHTS assay to identify small molecule antagonists of the thyroid stimulating hormone receptor (TSHR) signaling pathway (AID 1259385; calls by dose curve; note: nearly all actives have a fitted effect of over 20% in size). The gist of the method: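 TSHR-HEK293 cells were plated and held 18 h at 37C/5% CO2, then given compound plus Ro20-1724 and stimulated with TSH at 1.5 ng/mL final. After 30 min at room temperature, cAMP was detected with cAMP-d2/anti-cAMP-cryptate (1 h) by fluorescence.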
Chain of Thyrotropin receptor (Homo sapiens) (P16473 whole entry, looked up): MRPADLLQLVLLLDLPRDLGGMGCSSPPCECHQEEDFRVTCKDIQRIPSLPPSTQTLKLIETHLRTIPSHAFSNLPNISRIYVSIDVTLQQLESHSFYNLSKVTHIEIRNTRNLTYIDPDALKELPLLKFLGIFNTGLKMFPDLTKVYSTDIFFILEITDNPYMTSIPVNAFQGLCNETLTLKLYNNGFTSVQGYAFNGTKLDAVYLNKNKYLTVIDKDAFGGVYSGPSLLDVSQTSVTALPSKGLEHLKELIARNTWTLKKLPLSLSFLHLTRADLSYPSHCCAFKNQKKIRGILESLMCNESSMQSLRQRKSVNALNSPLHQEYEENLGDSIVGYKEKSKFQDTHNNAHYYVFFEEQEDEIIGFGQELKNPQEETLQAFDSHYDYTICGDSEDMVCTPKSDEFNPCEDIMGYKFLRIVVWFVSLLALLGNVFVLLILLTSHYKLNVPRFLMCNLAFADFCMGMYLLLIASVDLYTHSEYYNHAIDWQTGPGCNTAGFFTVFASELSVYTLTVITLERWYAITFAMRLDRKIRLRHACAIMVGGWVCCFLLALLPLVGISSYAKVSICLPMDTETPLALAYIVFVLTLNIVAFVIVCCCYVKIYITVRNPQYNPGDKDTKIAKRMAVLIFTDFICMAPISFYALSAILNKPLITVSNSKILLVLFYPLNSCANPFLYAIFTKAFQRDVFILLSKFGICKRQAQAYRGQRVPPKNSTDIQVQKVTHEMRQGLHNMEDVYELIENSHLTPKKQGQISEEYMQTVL

The nature of assay [8]: qHTS assay to identify small molecule agonists of the estrogen receptor alpha (ER-alpha) signaling pathway in the presence of an antagonist - cell viability counter screen (AID 1259386).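 Note: cells exposed to compounds for 22 h at 37 °C before the viability read; nearly all actives have a fitted effect of over 30% in size.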 Note: potency is the fitted concentration of half-maximal effect. The gist of the method: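 The test measures whether compounds kill ER-alpha reporter cells (VM7Luc4E2) under antagonist co-treatment (ICI-182,780, 10.0nM). Fluorescence from CellTiter-Fluor is read after a 22hr exposure.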

In assay [9] the target is Progesterone receptor (Homo sapiens) (UniProt P06401). Description: qHTS assay to identify small molecule agonists of the progesterone receptor (PR) signaling pathway (AID 1346784; calls by dose curve; note: nearly all actives have a fitted effect of over 30% in size). The essentials: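 Fluorescence from LiveBLAzer B/G FRET substrate cleavage (2 hr, RT) reported PR activation in PR-UAS-bla HEK 293T cells treated 16 hr at 37C/5% CO2 with compounds; medium contained 2% charcoal-stripped FBS.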
Chain of Progesterone receptor (Homo sapiens) (P06401 whole entry, looked up): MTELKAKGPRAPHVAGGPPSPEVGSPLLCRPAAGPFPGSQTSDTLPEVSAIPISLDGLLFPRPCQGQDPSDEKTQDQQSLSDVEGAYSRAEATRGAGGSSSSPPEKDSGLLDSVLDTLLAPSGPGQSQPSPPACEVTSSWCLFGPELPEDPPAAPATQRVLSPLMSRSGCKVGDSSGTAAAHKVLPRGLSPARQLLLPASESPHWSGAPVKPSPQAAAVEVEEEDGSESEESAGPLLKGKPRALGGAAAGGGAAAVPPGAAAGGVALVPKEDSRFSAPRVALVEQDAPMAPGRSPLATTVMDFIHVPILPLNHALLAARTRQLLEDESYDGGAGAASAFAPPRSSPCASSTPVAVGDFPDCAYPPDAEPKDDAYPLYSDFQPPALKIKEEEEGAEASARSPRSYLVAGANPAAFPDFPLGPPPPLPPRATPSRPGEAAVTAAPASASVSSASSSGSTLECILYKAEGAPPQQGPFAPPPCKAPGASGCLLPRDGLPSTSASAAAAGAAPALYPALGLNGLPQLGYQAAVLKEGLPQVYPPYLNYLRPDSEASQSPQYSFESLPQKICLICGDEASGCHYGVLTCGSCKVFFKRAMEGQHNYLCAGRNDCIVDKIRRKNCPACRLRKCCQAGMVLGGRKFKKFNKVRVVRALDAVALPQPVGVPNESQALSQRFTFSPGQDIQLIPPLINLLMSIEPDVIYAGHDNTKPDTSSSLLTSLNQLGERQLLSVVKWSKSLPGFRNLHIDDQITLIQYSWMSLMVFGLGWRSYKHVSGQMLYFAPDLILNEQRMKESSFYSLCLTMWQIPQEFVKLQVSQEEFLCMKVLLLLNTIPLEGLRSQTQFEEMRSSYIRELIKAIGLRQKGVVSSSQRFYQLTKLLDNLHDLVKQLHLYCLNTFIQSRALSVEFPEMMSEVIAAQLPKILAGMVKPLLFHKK

Assay [10] shares this target. Description: qHTS assay to identify small molecule antagonists of the progesterone receptor (PR) signaling pathway (AID 1346795; active = well fitted inhibition curve with a large enough effect in the signal ratio in the repeat runs, not every such curve was filed as active; the % refers to the signal ratio; note: potency is the fitted concentration of half-maximal effect). The gist of the method:
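Fluorescence intensity measured 2 hr after adding beta-lactamase FRET substrate to PR-UAS-bla HEK293T cells that had been co-treated 16 hr with compound and 1 nM R5020 (final concentration) in 2% charcoal-stripped FBS.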

Assay [11] can be described thus: qHTS assay to identify small molecule antagonists of the progesterone receptor (PR) signaling pathway - cell viability counter screen (AID 1346798). Note: series mostly up to about 92 µM; nearly all actives have a fitted effect of over 50% in size. The gist of the method:
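CellTiter-Glo luminescence; PR-UAS-bla HEK293T, 3,000 cells/well; compound + R5020, 16 hr, 37C/5% CO2; 30 min RT before read.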

Assay [12] is described as follows: qHTS assay to identify small molecule agonists of the progesterone receptor (PR) signaling pathway - cell viability counter screen (AID 1346799; calls by dose curve; note: nearly all actives have a fitted effect of over 45% in size). The essentials: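 In parallel with the beta-lactamase readout, cytotoxicity toward PR-UAS-bla HEK293T cells was measured by CellTiter-Glo luminescence following 16 hr compound incubation in 2% charcoal-stripped FBS medium.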

Assay [13] is described as follows: qHTS assay to identify small molecule antagonists of the TGF-beta/Smad signaling pathway - cell viability counter screen (AID 1346824). Note: nearly all actives have a fitted effect of over 50% in size. Note: potency is the fitted concentration of half-maximal effect. The gist of the method: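 SBE-bla HEK 293T cells were plated overnight at 37 C, then given compounds in DMSO plus TGF-beta1 (added as 0.25 ng/mL solution) for 5 hr. After the bla read, CellTiter-Glo was added to the same wells and luminescence read after 30 min at room temperature.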

The nature of assay [14]: qHTS assay to identify small molecule agonists of the TGF-beta/Smad signaling pathway - cell viability counter screen (AID 1346829). Note: nearly all actives have a fitted effect of over 45% in size. Note: potency is the fitted concentration of half-maximal effect. The gist of the method: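 Tox21 qHTS format: SBE-bla HEK 293T cells treated with DMSO-dissolved compounds for 5 hr; CellTiter-Glo luminescence after 30 min at room temperature.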
Assay [15] is described as follows: qHTS assay to identify small molecule agonists of the TGF-beta/Smad signaling pathway (AID 1346859; active = well fitted activation curve with a large enough effect in the signal ratio in the repeat runs, not every such curve was filed as active; the % refers to the signal ratio; note: series mostly up to about 77 µM). The essentials:
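After overnight seeding, SBE-bla HEK 293T cells are dosed with compounds in DMSO and kept 5 hr at 37 C, 5% CO2. LiveBLAzer-type FRET substrate is then applied for 2 hr at room temperature.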

Assay [16] is described as follows: Human pregnane X receptor (PXR) small molecule agonists, qHTS cell viability counter screen (AID 1346977). Note: nearly all actives have a fitted effect of over 50% in size. Note: potency is the fitted concentration of half-maximal effect. The essentials:
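Viability counter screen: CellTiter-Fluor signal in PXR-Luc HepG2 cells, 24hr compound exposure, 37C, 5% CO2.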

In assay [17] the target is Estrogen receptor beta (Homo sapiens) (UniProt Q92731). The experiment in a line: qHTS assay to identify small molecule agonists of the estrogen receptor beta (ER-beta) signaling pathway (AID 1259377; active = well fitted activation curve with a large enough effect in the signal ratio in the repeat runs, not every such curve was filed as active; the % refers to the signal ratio). The gist of the method: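 qHTS in ER-beta-UAS-bla HEK293T cells: 6 hr settling, then 16 hr compound at 37C, then LiveBLAzer substrate 2 h at RT before fluorescence reading.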
Chain of Estrogen receptor beta (Homo sapiens) (Q92731 whole entry, looked up): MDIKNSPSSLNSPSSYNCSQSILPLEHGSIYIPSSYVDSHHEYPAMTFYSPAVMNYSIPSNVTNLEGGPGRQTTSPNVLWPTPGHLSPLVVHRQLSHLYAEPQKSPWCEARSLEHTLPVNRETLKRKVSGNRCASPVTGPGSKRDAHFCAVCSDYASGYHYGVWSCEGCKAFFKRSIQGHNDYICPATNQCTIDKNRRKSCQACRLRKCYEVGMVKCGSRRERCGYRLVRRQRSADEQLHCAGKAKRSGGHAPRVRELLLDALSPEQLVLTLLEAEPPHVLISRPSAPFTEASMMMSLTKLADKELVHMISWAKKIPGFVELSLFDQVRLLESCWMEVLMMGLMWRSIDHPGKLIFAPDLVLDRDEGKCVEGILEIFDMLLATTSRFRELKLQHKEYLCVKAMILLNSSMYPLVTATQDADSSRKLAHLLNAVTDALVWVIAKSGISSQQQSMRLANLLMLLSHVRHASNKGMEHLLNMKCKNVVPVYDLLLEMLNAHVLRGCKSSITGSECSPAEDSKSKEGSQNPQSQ

The nature of assay [18]: qHTS assay to identify small molecule agonists of the estrogen receptor beta (ER-beta) signaling pathway - cell viability counter screen (AID 1259380). Note: nearly all actives have a fitted effect of over 30% in size. Note: potency is the fitted concentration of half-maximal effect. The gist of the method: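 Measured: luminescence from CellTiter-Glo after 30 min at room temperature, added to wells already read for the LiveBLAzer FRET reporter (2 hr substrate); ER-beta-UAS-bla HEK293T cells had 16 hr compound treatment at 37C, 5% CO2.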

For assay [19], the target named is Thyrotropin-releasing hormone receptor (Homo sapiens) (UniProt P34981). The experiment in a line: qHTS assay to identify small molecule antagonists of the thyrotropin-releasing hormone receptor (TRHR) signaling pathway (AID 1346877; active = well fitted inhibition curve with a large enough effect in the repeat runs, not every such curve was filed as active; note: series mostly up to about 51 µM). The gist of the method: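 Overnight-plated (18 h, 37 °C) HEK293 cells expressing TRHR were dye-loaded 2 h, treated with compound, then stimulated with TRH at 1 nM final. Fluorescence intensity was captured every second for 3 min.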
Chain of Thyrotropin-releasing hormone receptor (Homo sapiens) (P34981 whole entry, looked up): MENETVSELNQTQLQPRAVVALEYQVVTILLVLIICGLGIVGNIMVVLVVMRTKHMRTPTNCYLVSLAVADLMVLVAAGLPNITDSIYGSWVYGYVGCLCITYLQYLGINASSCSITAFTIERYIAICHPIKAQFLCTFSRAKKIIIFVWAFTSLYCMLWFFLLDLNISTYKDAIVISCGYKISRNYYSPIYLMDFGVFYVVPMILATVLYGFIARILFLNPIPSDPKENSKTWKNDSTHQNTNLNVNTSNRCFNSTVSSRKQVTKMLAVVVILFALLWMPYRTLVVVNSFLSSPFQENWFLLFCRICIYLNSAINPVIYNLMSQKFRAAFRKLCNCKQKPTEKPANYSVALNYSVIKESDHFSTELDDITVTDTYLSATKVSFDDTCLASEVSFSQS

For assay [20] the target is unchanged. Description: qHTS assay to identify small molecule agonists of the thyrotropin-releasing hormone receptor (TRHR) signaling pathway (AID 1346891; calls by dose curve;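 note: HEK293 cells expressing TRHR with calcium dye readout; series mostly up to about 58 µM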). The essentials: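 Compounds were tested as agonists at 15 concentrations, in triplicate, on TRHR-Hek293 cells; calcium-sensitive dye fluorescence was recorded for 3 min following addition.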

Chain of Estrogen receptor (Homo sapiens) (P03372 whole entry, looked up): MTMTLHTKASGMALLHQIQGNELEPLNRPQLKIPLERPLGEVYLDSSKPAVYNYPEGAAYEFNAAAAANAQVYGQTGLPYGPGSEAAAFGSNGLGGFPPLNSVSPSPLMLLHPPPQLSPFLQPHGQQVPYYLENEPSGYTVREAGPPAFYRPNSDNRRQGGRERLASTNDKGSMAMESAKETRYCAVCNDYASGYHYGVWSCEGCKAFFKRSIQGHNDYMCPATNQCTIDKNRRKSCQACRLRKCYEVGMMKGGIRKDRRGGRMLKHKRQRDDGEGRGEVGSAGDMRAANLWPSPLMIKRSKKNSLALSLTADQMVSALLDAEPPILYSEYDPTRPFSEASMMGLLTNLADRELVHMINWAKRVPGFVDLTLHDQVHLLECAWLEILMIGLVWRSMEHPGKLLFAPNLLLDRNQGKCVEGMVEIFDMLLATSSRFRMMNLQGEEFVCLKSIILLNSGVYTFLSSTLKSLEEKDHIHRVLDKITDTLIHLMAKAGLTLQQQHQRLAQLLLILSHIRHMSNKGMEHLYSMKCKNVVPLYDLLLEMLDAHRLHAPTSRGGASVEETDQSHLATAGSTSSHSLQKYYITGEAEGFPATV
Chain of Androgen receptor (Homo sapiens) (P10275 whole entry, looked up): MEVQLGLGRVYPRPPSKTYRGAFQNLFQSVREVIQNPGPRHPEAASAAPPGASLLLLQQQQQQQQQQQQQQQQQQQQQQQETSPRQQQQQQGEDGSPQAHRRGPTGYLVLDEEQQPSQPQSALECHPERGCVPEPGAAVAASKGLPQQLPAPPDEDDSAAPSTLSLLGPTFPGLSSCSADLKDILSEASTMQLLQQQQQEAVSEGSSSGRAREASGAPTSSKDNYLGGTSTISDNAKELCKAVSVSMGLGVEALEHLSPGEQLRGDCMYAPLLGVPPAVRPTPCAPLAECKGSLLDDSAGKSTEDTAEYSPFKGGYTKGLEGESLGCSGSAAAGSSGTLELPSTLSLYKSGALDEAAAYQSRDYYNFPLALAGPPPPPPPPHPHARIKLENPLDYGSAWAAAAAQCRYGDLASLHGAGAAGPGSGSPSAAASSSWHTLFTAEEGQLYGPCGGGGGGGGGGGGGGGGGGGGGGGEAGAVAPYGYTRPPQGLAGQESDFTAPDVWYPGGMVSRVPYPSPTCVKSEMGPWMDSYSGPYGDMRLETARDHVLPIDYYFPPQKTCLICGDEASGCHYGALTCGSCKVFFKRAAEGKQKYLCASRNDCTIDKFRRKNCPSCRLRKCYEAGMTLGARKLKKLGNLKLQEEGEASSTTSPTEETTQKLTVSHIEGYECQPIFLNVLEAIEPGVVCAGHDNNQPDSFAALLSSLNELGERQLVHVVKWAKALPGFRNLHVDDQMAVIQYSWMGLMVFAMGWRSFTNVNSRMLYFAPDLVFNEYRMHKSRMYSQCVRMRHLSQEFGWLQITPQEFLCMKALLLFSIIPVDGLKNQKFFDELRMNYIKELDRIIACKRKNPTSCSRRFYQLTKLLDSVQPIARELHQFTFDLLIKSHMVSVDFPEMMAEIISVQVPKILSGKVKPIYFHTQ

For `Cc1cccc(C)c1NC(=O)c1ccc(N)cc1`, the Potency result in assay [1], in assay [2], in assay [4], in assay [5], in assay [7] and in [8] was “inactive” each time. Further, the Potency entry in assay [9], in assay [10], in [11], in [12], in assay [13] and in [14] was “inactive” each time. Further, the Potency entry in assay [15] and in assay [16] was “inactive” each time. In addition, the outcome in assay [3] and in assay [6] was inactive.
For the compound `Cc1cc(C(C#N)c2ccc(Cl)cc2)c(Cl)cc1NC(=O)c1cc(I)cc(I)c1O` (centres undefined), the Potency entry in assay [17], in assay [5], in [13], in [14], in assay [15] and in [19] was “inactive” each time. In addition, the Potency was 11.9 µM (active) in [18], 23.7 µM (active) in assay [4], 29.8 µM (active) in [10] and 16.8 µM (active) in assay [16]. Further, the compound was classed as inactive in assay [20].
As to `CCN1C(=O)c2ccccc2C1Nc1ccc(OCCN2CCCCC2)cc1` (centres undefined), the Potency entry in assay [1], in assay [2], in assay [18], in [4], in [5] and in [7] was “inactive” throughout. Also, the Potency entry in assay [9], in [10], in [11], in [13], in assay [14] and in assay [15] was “inactive” each time. In addition, the Potency entry in [19] was “inactive”. The outcome in assay [3], in assay [6] and in assay [20] was inactive.
On to `CCCCCCCCCCCC(=O)OCC(C)OC(=O)CCCCC(=O)O` (centres undefined), for which the Potency entry in assay [1], in assay [2], in assay [18], in assay [4], in [5] and in assay [7] was “inactive” each time. In addition, the Potency result in assay [8], in [9], in assay [10], in assay [13], in assay [14] and in assay [15] was “inactive” in each case. Also, the Potency result in assay [19] and in [16] was “inactive” each time. The outcome in assay [6] and in [20] was inactive.
`O=C(O)c1cc(O)c2ccccc2c1O`: the Potency entry in [17], in assay [5], in assay [9], in assay [11] and in assay [19] was “inactive” throughout. In addition, the Potency was 30.6 µM (active) in [18]; 27.3 µM (active) in assay [8]; 4.9 µM (active) in assay [13]; 3.09 µM (active) in assay [14]; 7.7 µM (active) in assay [16]. Further, the result in [6] and in assay [20] was inactive.
Take `Sc1nc2ccccc2s1`: the Potency result in assay [1], in assay [2], in assay [18], in assay [7], in [8] and in assay [9] was “inactive” each time. Besides, the Potency entry in [10], in assay [11], in assay [12], in [13], in assay [14] and in [15] was “inactive” each time. Further, the Potency entry in assay [19] and in assay [16] was “inactive” in each case. Further, in assay [20], the outcome was inactive.
For the compound `CC1(C)CC(O)CC(C)(C)N1`, the Potency result in assay [1], in assay [2], in assay [18], in assay [4], in assay [5] and in assay [7] was “inactive” throughout. The Potency entry in assay [8], in assay [9], in assay [10], in assay [11], in assay [12] and in assay [13] was “inactive” throughout. Also, the Potency result in assay [14], in [15], in assay [19] and in [16] was “inactive” each time. The compound was called inactive in assay [6] and in assay [20].

The values are drawn from PubChem BioAssay (Tox21).
